Compounds with a hit are over-represented: about 6.5% of the library has one in this group of screens.
HepG2 tox: qHTS for Inhibitors of TGF-b: Cytotox Counterscreen; HepG2 CAGA-GFP viability, ATP luminescence, 18 h; Potency, µM (highest dose often 46.1 µM), inactives show at the highest dose activity change, negative = cytotoxicity, usual class: cytotoxic; 410,000 compounds, 0.76% hits; AID 588856, 2011; further: potency means the concentration at half of the fitted maximal effect
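CellTiter-Glo luminescence gave cytotoxicity after 18 hours at 37 degrees C. The cells were HepG2 CAGA-GFP in 1% FBS DMEM, stimulated with 500 pg/mL TGF-beta after compound addition. %Activity was normalised to no-cell wells (complete cell-killing) and DMSO (no toxicity), and curves were fitted and classified.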
HT1080NT lethal: qHTS for induction of synthetic lethality in tumor cells producing 2HG: qHTS for the HT-1080-NT fibrosarcoma cell line | 360,000 compounds, 1.6% hits | AID 686970, 2013 | HT-1080-NT fibrosarcoma viability, CellTiter-Glo ATP luminescence, 48 h | Potency, µM (top dose mostly 46.1 µM), for inactives: at the top dose activity, negative = less viability, hits mostly cytotoxic;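 further: NT is the 2HG producing partner of a matched IDH1 knockdown line; potency means the concentration at half of the fitted maximal effect; 0% = DMSO-treated cells and -100% = media-only wells without cells; nearly all actives have a fitted effect of over 55% in size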
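Read-out is CellTiter-Glo luminescence after 10 minutes at room temperature, following 48 hours' compound treatment of HT-1080-NT cells (750 cells/well, RPMI, 5% FBS, 37 degrees C).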
HT1080 IDH1KD tx: qHTS for induction of synthetic lethality in tumor cells producing 2HG: qHTS for the HT-1080-IDH1KD cell line. 360,000 compounds, 2% hits. Potency, µM (highest dose often 46.1 µM), inactives show top-dose activity, negative = toxicity, hits mostly cytotoxic. AID 686971, 2013. HT-1080 IDH1 knockdown viability, ATP luminescence, 48 h;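 further: potency means the concentration at half of the fitted maximal effect; 0% = DMSO wells and -100% = cell-free medium wells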
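Assay cells: HT-1080 with IDH1 knockdown, 750 per well, RPMI/5% FBS. Exposure: 48 h at 37 °C following 2 h pre-incubation. Read: CellTiter-Glo luminescence; fitted concentration-response, curve class assigned.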
TGFb SMAD3 inh: qHTS for Inhibitors of TGF-b | HepG2 CAGA-GFP TGF-b/SMAD3 reporter, GFP fluorescence, 18 h; TGF-beta stimulated, 500 pg/mL final | Potency, µM (top dose mostly 46.1 µM), without a hit: at the highest dose activity, negative = inhibition, actives largely listed as inhibitors | 410,000 compounds, 1.2% hits | AID 588855, 2011; further: potency means the concentration at half of the fitted maximal effect; on the % scale 0 is the no-effect control and ±100 the full control effect; nearly all actives have a fitted effect of over 65% in size
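Inhibition of TGF-beta-driven CAGA-GFP reporter expression in HEPG2 cells is measured by cellular GFP fluorescence after 18 h stimulation with 500 pg/mL recombinant TGF-beta in 1% FBS medium at 37 degrees C.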
IL1B secr inh: qHTS for Inhibitors of Inflammasome Signaling: IL-1-beta AlphaLISA Primary Screen; AID 743279, 2014; activity change, % at 57.5 µM; 360,000 compounds, 4.7% hits; THP-1 LPS/ATP IL-1B secretion, AlphaLISA, 16 h; stronger effect = lower value; in the data active means activity change below about -50%; inconclusive means mostly about -30% to -49%; further: on the % scale 0 is the no-effect control and ±100 the full control effect
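Secreted IL-1B measured by AlphaLISA bead assay after 16 h compound exposure of THP-1 cells; compounds (final up to 57.5 uM) added 1 h before LPS (250 ng/mL) and ATP (1.25 mM) stimulation; lower signal means less secretion.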
Giardia killer: Small Molecules that selectively kill Giardia lamblia: qHTS; Giardia lamblia trophozoite viability; activity change, % at 7.66 µM, hits read low; 340,000 compounds, 0.15% hits; in the data active means activity change below about -80%; inconclusive means between about -30% and that limit;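 further: parasites exposed to compound for two days anaerobically before the ATP read; on the % scale 0 is the no-effect control and ±100 the full control effect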
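Trophozoite viability was measured as ATP-dependent luminescence, read 15-30 min after reagent addition. Before that, parasites at 100 cells/well were exposed to compounds for 48 h, anaerobically, at 37 deg C.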
The depositor's hits bear a star; i = inactive; ? = inconclusive; / = not tested or not shown; ! = repeats disagree. Unless noted, the call rests on the fitted dose curve; in most records, active means well fitted curve in the direction sought with a large enough effect; inconclusive means small, poorly fitted or top-dose-only effect, or another doubt; inactive means no such curve, though single readings can be large; an effect the other way counts as inactive or inconclusive.

SMILES	HepG2 tox	HT1080NT lethal	HT1080 IDH1KD tx	TGFb SMAD3 inh	IL1B secr inh	Giardia killer
CC(Oc1ccccc1)C(=O)Nc1nc(-c2ccccn2)cs1 (stereo not drawn)	-22%	-29%	?	-21%	-103*	10
O=C(CCCN1C(=O)S/C(=C/C=C/c2ccccc2)C1=O)Nc1ccc(C(=O)O)cc1	-20%	-18%	-13%	-2%	-9	-11
COc1ccc(N/N=C(\C#N)C(=N)SCc2ccccc2)cc1	1%	-15%	-2%	?	-23	-7
CCCCn1cnc2cc(C)c(C)cc21	0%	-8%	-2%	4%	-9	-10
F[B-](F)(F)c1cc2cc(Br)ccc2s1	-41%	-16%	-14%	2%	-62*	-19
Cn1ncc2c(N3CCN(c4ccc(Cl)c(Cl)c4)CC3)ncnc21	-7%	?	?	?	-60*	7
CCOc1cc(N2CCOCC2)c(OCC)cc1NC(=O)COC(=O)CCOc1ccc(C)cc1	-23%	3%	0%	8%	-2	5
Cc1ccc(N/N=C(\C#N)C(=O)c2ccsc2)cc1	-22%	?	?	?	28	2
CCN(CC)CCN(C(=O)c1ccc2c(c1)OCCO2)c1nc2cc(C)cc(C)c2s1	-49%	-5%	-17%	2%	-57*	12
COc1ccccc1CNC(=O)COC(=O)c1ccccc1-c1ccccc1	-17%	-4%	-2%	-25%	-83*	2
CSc1nc(Cl)cc(Nc2ccc(O)cc2)n1	-8%	16µM*	13µM*	?	16	-11
Cc1ccc(NC(=O)Cn2c(=O)n(CCCCC(=O)NCc3ccccc3Cl)c(=O)c3ccccc32)cc1C	2%	/	/	-15%	/	/
Cc1ccc(-c2n[nH]c(=O)c3ccccc23)cc1S(=O)(=O)Nc1ccccc1	7%	26µM*	21µM*	0%	-8	9
CCC(C)NC(=O)CCC(=O)Nc1ccc2nc(N3CC(C)CC(C)C3)cc(C)c2c1 (stereo not drawn)	16%	0%	-8%	0%	-59*	8
CC[C@@]1(O)C(=O)OCc2c1cc1n(c2=O)Cc2cc3c(CN(C)C)c(O)ccc3nc2-1	-28%	1.2µM*	2.1µM*	?	-103*	-8
Brc1ccc2c(c1)-c1ccccc1C1=NCCN12	-2%	23µM*	16µM*	16µM*	-104*	/
COc1nccnc1NS(=O)(=O)c1ccc(N=Cc2c(C)[nH]n(-c3ccc(C)c(C)c3)c2=O)cc1	10µM*	10µM*	7.9µM*	?	12	-23
CC(C)(C)[C@@H]1C=C(C(=O)O)O[C@H](OCc2ccc(CO)cc2)C1	4%	0%	2%	0%	-5	10
O=C(NCCCN1CCCCCC1)c1ccc2c(c1)NC(=O)C(N1CCOCC1)S2 (stereo not drawn)	1%	13%	5%	12%	-9	-20
COc1ccc(/C=C2\SC(=S)N(C(C)C(=O)NC3C=CS(=O)(=O)C3)C2=O)cc1 (stereo not drawn)	-12%	5%	-18%	8%	-61*	16
O=C(Nc1ncc([N+](=O)[O-])s1)c1ccco1	-46%	-28%	-21%	-20%	7	-90*
CCOC(=O)CCCc1sc(N)nc1-c1[nH]c(=O)[nH]c1C	3%	-5%	4%	28%	-83*	15
COc1ccc(/C=N/Nc2cc(N(C)C)nc(N(C)C)n2)cc1	-37%	-24%	-26%	0%	-75*	15
C[C@H](CO)N1C[C@H](C)[C@@H](CN(C)Cc2ccc(Oc3ccccc3)cc2)Oc2cc(Br)ccc2S1(=O)=O	-40%	?	?	13µM*	-2	/
Cc1nc2c(C)cccc2c2c1CCN2c1ccccc1F	-27%	-8%	?	?	-76*	-13
SMILES	HepG2 tox	HT1080NT lethal	HT1080 IDH1KD tx	TGFb SMAD3 inh	IL1B secr inh	Giardia killer
O=C(COC(=O)C1=COCCO1)Nc1ccc(F)cc1	-1%	4%	12%	0%	12	3
CCC(Sc1ncccn1)C(=O)Nc1cc(C)on1 (stereo not drawn)	-5%	6%	3%	0%	0	6
COC(=O)c1ccc(Cn2nc(C)cc2C)cc1	4%	5%	0%	7%	-6	-6
CN(C)S(=O)(=O)c1cccc(C(=O)NCCCn2ccnc2)c1	0%	10%	15%	2%	20	7
COc1cc(C(=O)c2ccc3c(c2)OCO3)cc(OC)c1OC	9%	?	2.6µM*	-1%	23	-6
Cc1cc(C)c2c(CN3CCCCCCC3)cc(=O)oc2c1	2%	0%	-5%	?	37	/
CN(C)c1ccc(CNC(=O)CCn2cccn2)cc1	-3%	/	/	-25%	/	/
Cc1cccc(NC(=O)CCCNC(=O)c2ccc(Cl)cc2)n1	-7%	-1%	-15%	-2%	i	-16
CN1CCc2c(sc(/N=C/c3cc(Cl)ccc3O)c2C#N)C1	-7%	4%	10%	6%	18	-13
O=C(N/N=C/c1ccc(OC(F)F)cc1OC(F)F)NC1CCCCC1	-5%	-25%	-27%	?	-81*	10
C[C@H](CO)N1C[C@H](C)[C@@H](CN(C)Cc2ccccc2)Oc2c(NC(=O)c3ccncc3)cccc2C1=O	-27%	4%	6%	-14%	20	-21
Nc1ccc(C(=O)N/N=C/c2cn(Cc3cccc(F)c3)c3ccccc23)cc1	-1%	-5%	-26%	1.3µM*	i	5
CC(Nc1ncnc2c1cnn2-c1cccc(Cl)c1)c1ccccc1 (stereo not drawn)	-113%	/	/	?	/	/
CCN(CC)C(=O)CSc1ncnc2c(-c3cccs3)nsc12	-38%	-18%	-11%	4%	-60*	-20
CC1Cc2cc(/C=C3/SC(N4CCC(C(N)=O)CC4)=NC3=O)ccc2O1 (stereo not drawn)	-1%	?	?	11%	/	-7
